Sampled rows, rich in hits. Any-hit rate of the full collection: about 2.4%.
Arbovirus anti: antivirals against arbovirus infection; arbovirus infection cell-based antiviral screen; inhibition, % at 10 µM; 0.37% of 200,000 active; AID 1251; in the data active means inhibition above about 30%
EP2 mod: EP2 receptor (human) modulation. induction, % at 25 µM. 0.83% of 260,000 active. EP2-expressing cells, cAMP HTRF FRET, PGE2 co-stimulation. P43116. AID 940;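 active means compounds whose cAMP rise, as percent of the full-agonist control response, exceeds 60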;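 further: rat C6 glioma line stably carrying human EP2 under a CMV promoter; the protocol text gives 20 µM as final concentration; 100% = response of wells given 1 µM PGE2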
EP2 antag: EP2 receptor (human) inhibition. P43116. C6 glioma cells expressing human EP2, cAMP TR-FRET; cells stimulated with saturating PGE2. inhibition, % at 25 µM. 0.52% of 260,000 active. AID 1422;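 active means percent inhibition above 40 after rounding to a whole number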;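 further: rat C6 glioma host cells with rolipram phosphodiesterase inhibitor present; the protocol text gives 20 µM as final concentration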
p97 ATPase inh: human p97 ATPase inhibition; recombinant p97 ATPase, Kinase-Glo ATP luminescence, 3 h; inhibition, % at 8 µM; 0.42% of 220,000 active; in the data active means inhibition above about 15%;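 further: 0% = DMSO vehicle and 100% = wells lacking enzyme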
Hck-Nef inh: inhibitors of human Hck kinase activated by Nef; Recombinant Hck-YEEI plus Nef, Z-Lyte FRET kinase assay; inhibition, % at 20 µM; 0.68% of 220,000 active; AID 463187;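 active means Hck-Nef kinase inhibition above about 50%, limit read from the data; inactive means inhibition below that limit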;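 further: 0% = DMSO with Hck plus Nef and 100% = Hck alone without Nef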
Target sequence (P08631 whole entry, looked up): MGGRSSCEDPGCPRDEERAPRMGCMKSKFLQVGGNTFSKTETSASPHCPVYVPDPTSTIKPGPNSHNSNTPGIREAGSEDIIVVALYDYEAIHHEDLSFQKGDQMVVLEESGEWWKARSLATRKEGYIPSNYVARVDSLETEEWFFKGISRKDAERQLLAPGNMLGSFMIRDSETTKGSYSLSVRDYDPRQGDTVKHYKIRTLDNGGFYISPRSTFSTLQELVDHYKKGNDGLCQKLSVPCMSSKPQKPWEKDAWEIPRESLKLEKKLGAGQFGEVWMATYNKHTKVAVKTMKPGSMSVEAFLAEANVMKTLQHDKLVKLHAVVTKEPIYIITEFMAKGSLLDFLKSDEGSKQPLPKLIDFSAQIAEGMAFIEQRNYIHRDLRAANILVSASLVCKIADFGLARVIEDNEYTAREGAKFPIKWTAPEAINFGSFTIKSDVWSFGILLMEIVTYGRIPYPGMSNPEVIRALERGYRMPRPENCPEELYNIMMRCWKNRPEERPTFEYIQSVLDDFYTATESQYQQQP
p97 confirm: confirmation of human p97 ATPase inhibitors | inhibition, % at 8 µM | AID 1517 | recombinant p97 ATPase, Kinase-Glo ATP luminescence | 44% of 760 active | shares compounds with p97 ATPase inh;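 active means percent inhibition of p97 ATPase above a set limit, the primary screen's mean plus 3 SD, cut at about 15% in these data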;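 further: 0% = DMSO wells and 100% = wells lacking p97 protein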
Numbers without * were called inactive; . = no result given; ! = not confirmed by another sample.

SMILES	Arbovirus anti	EP2 mod	EP2 antag	p97 ATPase inh	Hck-Nef inh	p97 confirm
CC(=O)Nc1ccc2cc3ccc(NC(C)=O)cc3nc2c1	.	-33.2	12.8	34.2*	-31.0	24.0*
CCC(=O)N1CCN(c2ccc(NC(=O)C(C)C)cc2)CC1	.	8.9	1.1	.	.	.
CCn1c2ccccc2c2cc(NC(=O)CSc3nccc(=O)[nH]3)ccc21	1.3	14.3	2.7	20.0*	24.7	29.1*
C=CCNC(=S)Nc1ccc(C)cn1	.	20.2	5.2	.	.	.
CCOc1ccc(-n2c3nc4ccccc4nc3c3c(=O)n(Cc4ccco4)cnc32)cc1	.	.	.	5.1	-1.6	.
CC(=O)Nc1ccc(-n2nnnc2SCC(=O)Nc2nc3c(s2)CCCC3)cc1	.	-25.7	7.6	.	.	.
O=[N+]([O-])c1ccc(Oc2ccc(/C=N/O)cc2)nc1	-1.2	-28.8	0.8	-0.4	15.2	.
CSc1nsc2nc(=O)c(/C=C3\C(C)=Nc4ccccc43)c(N)n12	31.8*	-25.1	4.6	21.0*	-42.2	38.2*
Cc1[nH]c2ccccc2c1C(=O)COC(=O)CCS(=O)(=O)c1ccccc1Cl	-7.3	-88.6	11.3	26.7*	5.7	30.0*
Cn1c(C(=O)NCc2ccccn2)cc2c(=O)n(C)c3ccccc3c21	1.4	-8.5	1.8	24.7*	5.8	5.0
Cc1[nH]c2ccccc2c1/C=N/Nc1cccc(C(=O)O)c1	.	3.5	1.8	18.5*	7.9	19.1*
Cc1noc2ncnc(Sc3ccc(Cl)cc3)c12	-32.5	20.5	17.7	0.2	-1.5	.
COc1cc(C(=O)c2nccc3cc(OC)c(OC)cc23)c([N+](=O)[O-])cc1OC	5.2	26.5	3.8	29.9*	22.9	24.8*
CCn1nc(C)c(N)c1C	.	-14.8	7.4	.	.	.
CCn1c(SCC#N)nnc1-c1ccccc1OC	.	-7.4	7.4	.	.	.
O=S(=O)(c1ccc2oc(=S)[nH]c2c1)N1CCCCC1	.	19.4	8.5	21.3*	16.7	3.9
CCOCCCNCc1cc2c(C(C)(C)C)nn(-c3ccccc3)c2[nH]c1=O	.	-15.6	9.3	.	.	.
COc1ccc(S(=O)(=O)Nc2nccs2)cc1OC	3.2	2.7	4.9	17.1*	13.5	7.1
O=C(Nc1cccc(Br)c1)c1cc2cc(Br)ccc2oc1=O	.	-6.0	8.3	.	.	.
CC(=O)Nc1ccc(N=Cc2ccc[nH]2)cc1	-2.0	3.4	12.8	2.2	-1.4	.
O=C1NN(c2ccc(Cl)c(Cl)c2)C(=O)/C1=C/c1cccc(OC(=O)c2cccs2)c1	-24.7	-7.5	8.8	19.2*	21.8	7.1
O=C(N/N=C/c1c(Cl)nc2ccccn2c1=O)c1cccnc1	.	33.4	15.1	16.7*	-5.2	8.6
O=C(CC1CCCC1)Nc1ccc2c(c1)CCC2	-6.8	6.8	12.4	46.2*	0.9	4.1
Cc1ccn(C(=O)COc2ccc3ccccc3c2)n1	.	-67.2	12.8	.	.	.
O=C(Nc1cc(Cl)ccn1)C1(c2ccccc2)CC1(Cl)Cl (stereo unspecified)	.	6.2	1.1	16.7*	5.6	25.1*
SMILES	Arbovirus anti	EP2 mod	EP2 antag	p97 ATPase inh	Hck-Nef inh	p97 confirm
Cc1ccc2cc(-c3noc(-c4ccccc4)n3)c(=O)[nH]c2c1	.	-30.1	14.8	.	.	.
CCc1nc(SCC(=O)Nc2nccs2)c2oc3ccccc3c2n1	7.9	7.2	.	-11.4	12.4	.
CC1(C)OC(=O)C(=CNc2ncccn2)C(=O)O1	5.3	13.2	16.9	3.8	3.5	.
C=CCc1ccccc1OCC(O)CN1CCN(Cc2ccc3c(c2)OCO3)CC1 (stereo unspecified)	-7.7	-24.5	1.1	15.7*!	9.6	0.9
COc1cccc(-c2ocnc2C(=O)NC(C)c2ccccn2)c1 (stereo unspecified)	.	-31.6	3.5	.	.	.
CC(C)(C)c1cc(=O)n(-c2ccccc2)[nH]1	-4.2	26.7	11.7	34.4*	5.2	7.3
CCCCNC(=O)C1CCN(Cc2ccc(OCc3ccccc3)cc2)CC1	-35.0	-5.0	11.2	-2.2	7.2	.
Cc1[nH]c2ccccc2c1/C=N/NC(=O)c1cc(-c2ccccc2)n[nH]1	.	-41.2	11.5	20.6*	20.4	17.3*
Cc1cc(C)nc(NC(=O)CSc2nc3ccccc3o2)n1	5.2	-10.2	9.5	2.2	-2.3	.
Cc1csc2c(=O)sc(NC(=O)c3ccc(F)cc3Cl)nc12	.	-7.0	5.4	16.9*	5.2	19.5*
O=c1c(Cl)c(N2CCN(c3ccccc3)CC2)cnn1C12CC3CC(CC(C3)C1)C2	-2.8	8.3	9.0	-7.8	2.4	.
c1ccc(CNc2nc(NCc3ccccc3)c3ccccc3n2)cc1	.	-54.1	95.5*	43.8*	-179.3	40.9*
CCc1nn(CC(=O)N2CCCCC2C)c(=O)c2cc3occc3n12 (stereo unspecified)	.	-48.5	8.5	.	.	.
C(=N\Nc1nc2ccccc2[nH]1)/c1cccc2cccnc12	.	-50.1	22.7	20.1*	-3.8	3.5
CNC[C@@H](SC)c1ccc(O)c(O)c1	.	40.1	7.9	.	.	.
O=C(N/N=C/c1c[nH]c2ccc(Br)cc12)c1ccc2c(c1)OCO2	-17.3	-79.6	5.2	15.7*	37.8	11.7
COc1ccc(-c2coc3cc(O)cc(O)c3c2=O)cc1	-10.6	10.4	18.3	4.4	2.1	.
C(=N\Nc1nc2ccccc2[nH]1)/c1c[nH]c2ccccc12	-40.5	-103.5	33.4	15.1*	0.7	8.2
C=C1C2(C(=O)Nc3nccs3)CCC(C2)C1(C)C (stereo unspecified)	-2.7	42.1	7.2	37.1*	1.5	5.9
Fc1ccccc1-c1nc(NCc2ccccc2)c2ccccc2n1	.	37.0	7.3	30.1*	5.5	39.6*
CCN(CC)S(=O)(=O)c1cccc(C(=O)N/N=C(\C)c2ccc(O)cc2O)c1	-26.0	-7.0	6.9	21.7*	0.7	22.4*
CCCC1Nc2ccc(C(=O)O)cc2C2C=CCC12 (stereo unspecified)	27.2	18.4	7.6	25.8*	45.5	7.7
O=C(NNC(=O)c1cc2cc(Br)ccc2oc1=O)c1ccc(O)cc1O	-31.2	-15.3	5.0	18.6*	35.5	24.4*
CCOc1cc(/C=C2\SC(=Nc3ccccc3)N(c3ccccc3)C2=O)ccc1OCC(=O)O	10.8	49.1	13.5	-3.8	2.2	.
CCOc1cc(C2/C(=C(/O)c3ccc(OC)c(OC)c3)C(=O)C(=O)N2C)ccc1O (stereo unspecified)	.	-70.2	5.6	.	.	.
O=C(O)c1cc(-c2ccco2)nc2cc3ccccc3cc12	.	-15.4	8.7	29.8*	34.8	23.3*
COc1ccccc1-c1nnc(NC(=O)C(C)SC2=NCCS2)s1 (stereo unspecified)	-5.6	-10.2	11.5	17.2*	7.8	19.6*
CC1=NN(c2ccc(Cl)cc2)C(=O)C1C(c1cccc(O)c1)c1c(C)[nH]n(-c2ccc(Cl)cc2)c1=O (stereo unspecified)	-4.0	45.6	7.7	17.1*	1.2	8.3

Compound activity from PubChem.
